Experimental data taken from PubChem BioAssay (NCI).
Compounds without any hit were thinned out: in the full panel of roughly 83,000, 20% have a hit.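 Treatment: one concentration, 48 hours, 96-well format. Scoring: percent growth, with anything below 10 considered active.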 Active and inactive are the calls of the source.

What follows are compounds tested on HL-60(TB) leukemia (assay: NCI-60 one-dose screen, 48 h (100 = growth as untreated, 0 = no growth, -100 = all killed)). Conditions: 10 µM unless noted.

`Clc1ccc(Nc2nnc(-c3ccc4c(c3)OCO4)o2)cc1` was tested. Which growth did it give?
The growth was 80.1% (inactive).

With `CC(C)C(C#N)(C(C)C)C(C)C` as the compound, how does the growth read?
The growth was 109% (inactive).

`COc1ccc(SC2c3ccc(O)cc3Oc3nc(N)c(C#N)c(N)c32)cc1` (centres undefined) was tested. Which growth did it give?
Its growth is 46.9% (inactive).

`COc1ccc(Cc2nnc(Nc3nc4ccccc4s3)s2)cc1` was tested. Which growth did it give?
The growth was -32.7% (active).

With `CC(C)c1nc2ccccc2n1CC(=O)N/N=C/c1cccc(O)c1` as the compound, how does the growth read?
The growth was 86.5% (inactive).

How did the growth turn out when `CCOC(=O)c1csc(-c2ccc(COC(=O)c3ccccc3)o2)n1` was run?
The growth was 107% (inactive).

How did the growth turn out when `Cc1cc(NCCCCNc2ccnc3cc(Cl)ccc23)nc(Nc2ccc(C(=O)N3CCCCC3)cc2)n1` was run?
Its growth is -59.3% (active).

How did the growth turn out when `CCOC(=O)c1ccc2nc(-c3c(C)nn(-c4ccccc4)c3N3CCOCC3)[nH]c2c1` was run?
Its growth is 95.4% (inactive).

How did the growth turn out when `CC(C)=CCNc1ncnc2c1ncn2C1OC(CO)C(O)C1O` (centres undefined) was run?
The growth was -40.7% [1 mM] (active).

For `CN(C)CCCn1c2c(c3cnccc3c1=O)C(=O)c1ccccc1-2`, which growth is on record?
Its growth is 2.29% (active).

For `COc1ccc(-n2cc(COc3ccc4c5ccnc(C)c5n(CC(C)C)c4c3)nn2)cc1`, which growth is on record?
Its growth is -10.6% (active).

With `COc1cc2c(/C=C3\C(=O)Nc4ccccc43)c(C(=O)O)[nH]c2cc1C` as the compound, how does the growth read?
Its growth is 110% (inactive).

With `Cc1nc2sc(C(=O)Nc3cccc(Cl)c3C)c(N)c2cc1C(C)O` (centres undefined) as the compound, how does the growth read?
Its growth is -18.7% (active).

For `COc1cc(/C=C\c2cc(OC)c(OC)c(OC)c2)cc(N)c1OC`, which growth is on record?
Its growth is 48.8% (inactive).

With `C=CN(C(=O)N1CCN(c2cc3c(cc2F)c(=O)c(C(=O)O)cn3C2CC2)CC1)c1nc(-c2ccccc2)cs1` as the compound, how does the growth read?
Its growth is 58.1% (inactive).

How did the growth turn out when `CCN(CC)c1ccc2cc(C(Nc3ccc(Br)c(C(F)(F)F)c3)c3nnnn3C(C)(C)C)c(=O)oc2c1` (centres undefined) was run?
The growth was 93% (inactive).

`Cc1ccc(NC(=O)c2[nH]c(SCCN(C)C)nc2-c2ccc(F)cc2)cc1Nc1ccc2ncn(C)c(=O)c2c1` was tested. Which growth did it give?
The growth was 19.3% (inactive).

How did the growth turn out when `COc1cccc(-c2nn(-c3ccccc3)cc2-c2ccnc(NCCCO)c2)c1` was run?
Its growth is -7.94% (active).

Which growth does the source give for `CCCCC[C@H]1C/C=C2/C(=O)C=C[C@@H]2C/C=C\CCCC(=O)O1` here?
The growth was 4.48% (active).

How did the growth turn out when `C/C(=N\NC(N)=S)C(C)(C)O` was run?
The growth was 102% (inactive).

For `COc1cc(C(=O)/C=C/c2c(-c3ccc(F)cc3)nc3sc(C)cn23)cc(OC)c1OC`, which growth is on record?
Its growth is -34% (active).

Which growth does the source give for `CCCCCOc1ccc(/C=N/Nc2cc(C)nc3ccc(Cl)cc23)cc1` here?
Its growth is 0.0681% (active).

`CC(=O)OCC(=O)[C@@]1(O)CC[C@H]2[C@@H]3CC(=C(Br)Br)C4=CC(=O)CC[C@]4(C)[C@H]3C(=O)C[C@@]21C` was tested. Which growth did it give?
Its growth is 90.1% (inactive).

Which growth does the source give for `CCOC(=O)C#Cc1c(C(=O)OCC)nnn1Cc1ccc(C(F)(F)F)cc1` here?
The growth was 39% (inactive).

How did the growth turn out when `COc1cc(-c2nn(-c3ccc(C(=O)O)cc3)cc2C(=O)O)ccc1O` was run?
Its growth is 46.1% (inactive).

With `COC(CC(F)F)c1cn(S(=O)(=O)c2ccc(C)cc2)c2ccccc12` (centres undefined) as the compound, how does the growth read?
Its growth is 8.92% (active).

Which growth does the source give for `Nc1n[nH]c(=S)n1-c1ccc(Cl)cc1` here?
The growth was 82.6% (inactive).

Which growth does the source give for `CC1(C)COB(OCC(C)(C)COB2OCC(C)(C)CO2)OC1` here?
Its growth is 101% (inactive).

How did the growth turn out when `CC[C@H](Nc1nc(N)nc(N)c1Cl)c1nc2cccc(NCc3ccc(C(=O)NO)cc3)c2c(=O)n1-c1ccccc1` was run?
Its growth is -34.7% (active).

Which growth does the source give for `C=C(CN1CC=CCC1)[C@@H]1CC[C@]2(C(=O)OC)CC[C@]3(C)[C@H](CC[C@@H]4[C@@]5(C)CC[C@H](OC(C)=O)C(C)(C)[C@@H]5CC[C@]43C)[C@@H]12` here?
The growth was 49.6% (inactive).

With `CCN(CC)CCNc1ccc(C)c2sc3cc(C)ccc3c(=O)c12` as the compound, how does the growth read?
Its growth is 64.1% (inactive).

`COc1cc2nccc(Oc3ccc(NC(=O)Nc4cc(C)on4)c(Cl)c3)c2cc1OC` was tested. Which growth did it give?
The growth was 9.48% (active).

With `Nc1ccc(C2=NN(c3ccccc3)C(c3ccc(Cl)cc3)C2)cc1` (centres undefined) as the compound, how does the growth read?
The growth was 59.6% (inactive).

`C=C1C(=O)O[C@H]2[C@H]1CC/C(COC(=O)/C=C/C(=O)OC/C1=C/CC[C@@]3(C)O[C@H]3[C@H]3OC(=O)C(=C)[C@@H]3CC1)=C\CC[C@@]1(C)O[C@@H]21` was tested. Which growth did it give?
Its growth is -23.6% (active).

For `COC(=O)[C@]12CCC(C)(C)C[C@H]1[C@H]1C(=O)C[C@@H]3[C@@]4(C)c5c([nH]c6ccccc6c5=O)C(C)(C)[C@@H]4CC[C@@]3(C)[C@]1(C)CC2`, which growth is on record?
The growth was 21.8% (inactive).

Which growth does the source give for `Cc1cccc2c(=O)c3c(sc12)c(N1CCNCC1)nc1ccccc13` here?
The growth was 52.9% (inactive).

`Fc1ccccc1-c1cnn2cc(-c3ccccc3)cnc12` was tested. Which growth did it give?
Its growth is 98.6% (inactive).

Which growth does the source give for `Cc1cc2ccccc2cn1` here?
Its growth is 91.6% (inactive).

With `CCCCOc1c(N)cc(Cl)cc1C(=O)OCCN(CC)CC` as the compound, how does the growth read?
Its growth is 51% (inactive).
